Screening data deposited in PubChem BioAssay by National Center for Advancing Translational Sciences (NCATS).
The list is not random: actives were taken first. Their share in the collection is about 1%.
KinaseGlo FLuc – Counterscreen for Luciferase (Kinase-Glo TM) Inhibition. 0.28% of 200,000 active. Kinase-Glo luciferase, ATP luminescence, 8 min. Potency, µM (titrated, usually from 38.3 µM), for the others: top-dose activity change, negative = inhibition, actives largely listed as inhibitors. Luciferin 4-monooxygenase (Photuris pensylvanica), Q27757; note: potency is the fitted concentration of half-maximal effect; % is set by controls: 0 for no effect and ±100 for the full control effect; nearly all actives have a fitted effect of over 60% in size
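Substrate mix (final 50 mM imidazole pH 7.2, 50 mM KCl, 7 mM MgCl2, 10 uM ATP, 0.01% Tween 20, 0.05% BSA) plus pin-tool compound, then Kinase-Glo detection mix; 8 min ambient, luminescence read.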
RXFP1 antagonist – qHTS Assay for Antagonists of the Relaxin Receptor RXFP1; 0.59% of 350,000 active; Relaxin receptor 1 (Homo sapiens), Q9HBX9; AID 1259400, 2018; HEK293-RXFP1, relaxin-stimulated cAMP HTRF, 30 min; stronger effect = lower value; activity change, negative = inhibition, % at 57.5 µM;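 active = activity change of -60% or lower, but not beyond a set lower limit; inconclusive = change between -60% and -40%, or beyond the set limit; inactive = change above -40%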; note: % is set by controls: 0 for no effect and ±100 for the full control effect
Target sequence (Q9HBX9 whole entry, looked up): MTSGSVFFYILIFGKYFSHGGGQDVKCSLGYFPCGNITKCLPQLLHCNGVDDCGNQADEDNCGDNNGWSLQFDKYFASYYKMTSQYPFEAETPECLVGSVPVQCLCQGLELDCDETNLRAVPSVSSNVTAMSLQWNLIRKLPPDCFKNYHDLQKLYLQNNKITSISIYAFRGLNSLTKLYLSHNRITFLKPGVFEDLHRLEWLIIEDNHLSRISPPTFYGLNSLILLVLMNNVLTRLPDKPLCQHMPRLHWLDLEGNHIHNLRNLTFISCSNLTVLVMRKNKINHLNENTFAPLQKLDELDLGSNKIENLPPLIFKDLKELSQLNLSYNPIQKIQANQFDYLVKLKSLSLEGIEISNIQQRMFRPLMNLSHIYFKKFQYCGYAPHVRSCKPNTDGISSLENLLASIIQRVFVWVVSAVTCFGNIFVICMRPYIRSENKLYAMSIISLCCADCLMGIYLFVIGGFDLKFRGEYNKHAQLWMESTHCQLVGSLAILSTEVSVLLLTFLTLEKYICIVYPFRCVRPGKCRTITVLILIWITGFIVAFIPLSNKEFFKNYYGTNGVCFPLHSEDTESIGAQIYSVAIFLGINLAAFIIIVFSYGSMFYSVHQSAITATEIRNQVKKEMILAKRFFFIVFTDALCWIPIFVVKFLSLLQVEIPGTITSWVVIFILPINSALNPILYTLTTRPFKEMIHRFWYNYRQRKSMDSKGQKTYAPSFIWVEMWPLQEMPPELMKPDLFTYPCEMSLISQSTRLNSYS
gsp agonist – qHTS for Agonist of gsp, the Etiologic Mutation Responsible for Fibrous Dysplasia/McCune-Albright Syndrome: qHTS | 0.13% of 340,000 active | gsp mutant cells, cAMP HTRF, 30 min | AID 624287, 2012 | Potency, µM (titrated, usually from 76.9 µM), without a hit: at the top dose activation (cAMP increase), hits mostly activators; active = well fitted activation curve with a large enough effect; inconclusive = small, poorly fitted or top-dose-only effect, or another doubt; inactive = no such curve, though single readings can be large or run the other way; cell line not stated here;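 note: phosphodiesterase inhibitor Ro 20-1724 added with compounds to block cAMP breakdown; potency is the fitted concentration of half-maximal effect; nearly all actives have a fitted effect of over 60% in size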
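Cells in DMEM/10% FBS with G418 were pretreated with compounds in DMSO plus […] (300 uM stock) for 30 min at 37C. cAMP was measured by HTRF (cAMP-d2 plus anti-cAMP antibody-K) after 30 min at room temperature.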
gsp antagonist – qHTS for Antagonists of gsp, the Etiologic Mutation Responsible for Fibrous Dysplasia/McCune-Albright Syndrome: qHTS | 0.4% of 340,000 active | gsp-mutant cells, cAMP HTRF, 30 min | Potency, µM (titrated, usually from 76.9 µM), for the others: top-dose activity change, negative = inhibition, usual class: inhibitors | AID 624288, 2012; calls by dose curve; cell line not stated here;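 note: intracellular cAMP measured with PDE inhibitor Ro 20-1724 present during compound exposure; potency is the fitted concentration of half-maximal effect; % is set by controls: 0 for no effect and ±100 for the full control effect; nearly all actives have a fitted effect of over 65% in size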
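Cells, 2000/well, grown 16–24 h in DMEM 10% FBS with 0.5 mg/ml G418, then compounds plus […] (300 uM addition stock), 30 min at 37C. cAMP read by HTRF (cAMP-d2 and anti-cAMP antibody-K in lysis buffer) after 30 min RT.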
RXFP1 ag – qHTS Assay for Agonists of the Relaxin Receptor RXFP1 | 0.3% of 370,000 active | AID 2676, 2010 | Relaxin receptor 1 (Homo sapiens), Q9HBX9 | HEK293T-RXFP1 cAMP TR-FRET, 30 min; response scale: percent of porcine relaxin response, buffer zero | Potency, µM (series often up to 57.5 µM), for the others: at the top dose activation, usual class: activators; note: potency is the fitted concentration of half-maximal effect; % is set by controls: 0 for no effect and ±100 for the full control effect; nearly all actives have a fitted effect of over 60% in size
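Agonist response is measured as cAMP accumulation in an RXFP1-transfected HEK293T line under PDE4 inhibition. Values are scaled between buffer-only and 29 nM porcine relaxin, and EC50s come from standard Hill equation fits.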
miR-21 act – qHTS Assay for Modulators of miRNAs and/orActivators of miR-21 | HeLa miR-21 FLuc reporter, luciferase, 48 h | Potency, µM (top dose mostly 38.3 µM), for inactives: at the highest dose activity change, positive = activation, most hits filed as activators | 340,000 tested, under 10 active;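 note: % of control where 0% means no effect; miR-21 action dims this reporter so a rising signal means less miR-21 action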
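HeLa miR-21-FLuc reporter line, endogenous miR-21; 2000 cells/well in DMEM/10% FBS; compound titration up to ~40uM final, 48 h, 37 degree Celsius; luciferase detection reagent, 15 min lysis, CCD luminescence.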
Numbers without * were called inactive; ? = inconclusive; . = no result given; [ ] = remark or other dose. Unless noted, calls come from the whole dose curve; as a rule, active = well fitted curve in the direction sought with a large enough effect; inconclusive = small, poorly fitted or top-dose-only effect, or another doubt; inactive = no such curve, though single readings can be large; an effect the other way counts as inactive or inconclusive.

SMILES | KinaseGlo FLuc | RXFP1 antagonist | gsp agonist | gsp antagonist | RXFP1 ag | miR-21 act
S=C(Nc1ccc(Cl)c(Cl)c1)NC1CCN(Cc2ccccc2)CC1 | 0% | -61* | -22% | -3% | 0% | ?
Cc1cccc(N2CCN(C(=O)c3sc4nc5n(c(=O)c4c3C)CCC5)CC2C)c1 (stereo not drawn) | . | -35 | . | . | 0% | -19%
COc1cccc(CNc2ccc3[nH]c(=O)[nH]c3c2)c1OCc1ccccc1Cl | . | -75* | -3% | -22% | -1% | 3%
Cc1ccc(NC(=O)CSc2ncnc3ccccc23)cc1S(=O)(=O)N1CCCCC1 | 0% | 1 | -13%[15.4 µM] | ? | 4% | 11%
O=C(CSc1ccc2nnc(-c3cccnc3)n2n1)Nc1ccc(F)cc1 | . | 12 | 32%[15.4 µM] | -6% | ? | -9%
O=C(O)c1ccc2nc(-c3ccco3)c(-c3ccco3)nc2c1 | -18% | ? | 3.5µM* | -22% | 13% | 3%
CC(C)[C@H](NC(=O)OC(C)(C)C)c1nnc(SCC(=O)Nc2ccc(Br)cc2)o1 | 4% | 7 | 5% | 35µM* | 2% | -3%
CCCOc1ccc(/C=C2\SC(=S)N(CC3CCCO3)C2=O)cc1 (stereo not drawn) | -1% | -14 | 5% | -1% | 5% | -2%
CN1CCN(c2cc(N3CCN(C(=O)c4ccco4)CC3)c3c4c(onc24)-c2ccccc2C3=O)CC1 | . | -20 | -34% | -23% | 2% | 4%
CC(=O)OCC(=O)Nc1ccc([N+](=O)[O-])cc1Cl | 8% | 6 | -20% | 4% | 0% | -6%
O=C(OCc1cc(=O)n2cc(Br)ccc2n1)C1COc2ccccc2O1 (stereo not drawn) | -3% | -10 | 10µM* | -4% | 9% | -6%
Cc1ccc(-c2nnc(N3CCC(C)CC3)c3ccccc23)cc1 | 0% | -11 | -61% | 25µM* | 0% | -4%
S=c1[nH]cc(Oc2ccc(Cl)cc2Cl)c(=S)[nH]1 | . | 23 | 20µM* | -4% | . | .
Cc1[nH]c2ccccc2c1C(=O)COC(=O)c1ccccc1O | . | -20 | -4%[15.4 µM] | ? | . | .
CN(c1ccc(O)cc1)c1nc(O)c(C2=c3ccccc3=NC2=O)s1 | . | -13 | 7% | 14µM* | . | .
Cc1ccc2c(c1)C(N1CCCC1=O)CC(c1ccco1)N2 (stereo not drawn) | 11µM* | 5 | -20% | 6% | 1% | -35%
COC(=O)CSc1nc(N2CCOCC2)c2c(c1C#N)CC(C)(C)OC2 | . | -10 | 4% | -11% | -3% | -8%
O=C(/C=C/Nc1ccccc1F)c1cccs1 | ? | -1 | 2% | -5% | 1% | -38%
COC(=O)[C@@H]1[C@@H](C#N)C2(c3ccccc3-c3ccccc32)N(c2ccc(Cl)cc2)N1C#N | -1% | -73* | 20%[15.4 µM] | 9% | 0% | 14%
O=C(c1ccc(Br)o1)N1CCN(c2ccc(F)cc2)CC1 | 0% | 10 | -53% | 14% | 1% | -4%
O=C(O)c1ccc2c3c(cccc13)C(=O)N(c1ccccc1)C2=O | -2% | -5 | 31% | 1% | 5% | 0%
O=C(O)[C@@H]1[C@@H](C(=O)O)[C@@]23CCCC2=C2CC[C@@]3(C(=O)O)[C@@]3(C(=O)O)C[C@@]213 | -4%[7.66 µM] | . | . | . | . | .
CCn1cc([N+](=O)[O-])c(C(=O)N2N=C(c3cccc4ccccc34)CC2c2ccccc2O)n1 (stereo not drawn) | 7% | -2 | 14% | 28µM* | 1% | 1%
CCn1c(=S)[nH]c2c(c1=O)C(C)(C)Cc1ccccc1-2 | -3% | 14 | 2.8µM* | 34% | 16µM* | -3%
CCCc1cc(C(=O)N(C2CCCCC2)C2CCCCC2)no1 | -3% | -70* | -51% | -26% | 0% | -2%
SMILES | KinaseGlo FLuc | RXFP1 antagonist | gsp agonist | gsp antagonist | RXFP1 ag | miR-21 act
Cc1ccc(CSc2nc(=O)c3c(C)cc(C)nc3n2C2CC2)cc1 | . | -62* | . | . | 10% | -6%
O=C(N/N=C/c1cc(Cl)c(O)c(Cl)c1)c1cc2c(ccc3ccccc32)o1 | . | -81* | ? | 32µM* | 0% | -16%
COc1ccc2c(c1)c1nc3n(c(=O)c1n2CC(=O)Nc1cc(C)[nH]n1)CCS3 | 3% | . | . | . | 22% | 14%
Cc1ccc(/C=N/NC(=O)c2cc3c(ccc4ccccc43)o2)o1 | . | -5 | -26% | -8% | 4% | -12%
O=C(O)c1ccc(-c2ccc(OS(=O)(=O)c3ccccc3F)cc2)cc1 | . | -10 | -3%[15.4 µM] | -10% | 4% | -57%
COc1cccc(-c2nc(-c3ccccn3)no2)c1 | 7.9µM* | -7 | ? | 3% | 0% | 28%
CCOc1ccc(NC(=O)CSc2ccc3nnc(-c4cccnc4)n3n2)cc1 | . | 11 | ? | 15% | 25µM* | 3%
COc1cccc(NC(=O)CCc2nnc3ccc(N4CCN(c5cccc(OC)c5)CC4)nn23)c1 | . | -24 | 1% | ? | 16% | -5%
O=C1Cc2ccccc2N1c1ccccc1 | 0% | -2 | -31% | -13% | 0% | 0%
CN(C)[C@@H](CCOc1cccc2ccccc12)c1ccccc1 | . | -31 | . | . | . | .
CC(C)C(=O)Nc1cccc(C(F)(F)F)c1 | . | -8 | . | . | . | .
CCCCc1nc2c(c3c1C[C@H](C)OC3)CN(S(=O)(=O)CCCC)CC2 | -7%[7.66 µM] | . | . | . | . | .
CN(C)Cc1ccccc1-c1nccc(NC2CC2)n1 | -2% | . | . | . | . | .
CN(C)S(=O)(=O)c1ccc2c(c1)/C(=C/c1cc3c([nH]1)CCCC3)C(=O)N2 | -5% | . | . | 10µM* | -1% | .
CCOC(=O)CN1C(c2ccccc2O)Nc2ccc(Br)cc2C1c1ccccc1 (stereo not drawn) | 1% | -73* | -18%[15.4 µM] | 4% | 0% | -8%
C/C(=N/NC(=O)c1ccccn1)c1ccc(O)cc1 | . | -3 | 1% | 3% | 0% | -50%
CCOC(=O)N1CCN(C(=O)CSc2ccc3nnc(CCNC(=O)c4ccccc4)n3n2)CC1 | 1% | -6 | 13µM* | 10% | ? | 5%
